# Screens: PubChem, National Center for Advancing Translational Sciences (NCATS)
# FLuc inh = Firefly luciferase inhibition profiling of diverse chemical library using quantitative high-throughput screening. Potency, µM (highest dose often 115 µM), actives largely listed as inhibitors. hit rate 2.5% among 76,000. AID 1347043, 2019. Luciferin 4-monooxygenase (Photinus pyralis), P08659. purified P. pyralis luciferase, luminescence, biochemical; also: nearly all actives have a fitted effect of over 65% in size
#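 Inhibitors were tested against purified firefly luciferase in a biochemical, low-substrate format (both substrates at 10uM) and luminescence measured with a CCD imager.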
# GPT2 inh = Primary qHTS assay for inhibitors of Glutamate pyruvate transaminase 2 (GPT2). Alanine aminotransferase 2 (Homo sapiens), Q8TD30. Recombinant GPT2, coupled pyruvate oxidase/HRP Amplex Red fluorescence. Potency, µM (doses to about 57.7 µM), actives largely listed as inhibitors. hit rate 0.25% among 100,000; also: nearly all actives have a fitted effect of over 60% in size
# Target sequence (Q8TD30 whole entry, looked up): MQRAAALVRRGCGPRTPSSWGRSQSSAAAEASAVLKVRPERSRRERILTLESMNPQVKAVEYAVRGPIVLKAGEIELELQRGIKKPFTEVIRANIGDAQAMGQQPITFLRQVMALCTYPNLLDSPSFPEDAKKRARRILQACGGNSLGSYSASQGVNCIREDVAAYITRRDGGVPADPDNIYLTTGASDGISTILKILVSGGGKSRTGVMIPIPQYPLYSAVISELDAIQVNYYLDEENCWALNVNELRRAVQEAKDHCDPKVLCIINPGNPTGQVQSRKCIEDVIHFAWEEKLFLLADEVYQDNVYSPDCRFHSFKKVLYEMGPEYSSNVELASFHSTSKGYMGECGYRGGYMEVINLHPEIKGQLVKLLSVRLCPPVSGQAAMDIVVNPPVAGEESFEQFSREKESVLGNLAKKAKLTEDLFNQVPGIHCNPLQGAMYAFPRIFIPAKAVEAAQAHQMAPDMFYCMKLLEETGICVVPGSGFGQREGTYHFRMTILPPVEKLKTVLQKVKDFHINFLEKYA
#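 Fluorescence of coupled pyruvate oxidase/HRP/Amplex Red system (50uM Amplex, 30 min, dark) reports pyruvate formed by GPT2. Enzyme reaction: 10ng/uL GPT2, 2mM L-alanine, 250uM a-KG, 30 min room temperature, pH 7.5; 50uM AOA control.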
# NPR1 antag = Natriuretic polypeptide receptor (hNpr1) antagonism - Primary qHTS | Atrial natriuretic peptide receptor 1 (Homo sapiens), P16066 | HEK293 hNpr1 GloSensor cGMP, ANP-stimulated luminescence | Potency, µM (doses to about 46.3 µM), hits mostly inhibitors | hit rate 1.6% among 76,000 | AID 1347048, 2019; calls by dose curve; also: nearly all actives have a fitted effect of over 60% in size
#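 Compound pre-incubated 30 min at room temperature on GloSensor-loaded HEK293 cells stably carrying hNpr1 and the pGS-40F cGMP biosensor. Stimulation uses hNppA at 0.1 nM final; luminescence is taken at baseline and 20 min post-agonist.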
# 3T3 cytotox = Cytotoxic Profiling in NIH 3T3 Cell Line of Diverse Libraries Using Quantitative High-Throughput Screening; NIH 3T3 viability, CellTiter-Glo ATP luminescence, 48-72 h; Potency, µM (highest dose often 96.7 µM), actives largely listed as inhibitors; hit rate 4.3% among 94,000; AID 1345082, 2018; also: nearly all actives have a fitted effect of over 55% in size
#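 Cytotoxicity was measured by CellTiter-Glo ATP luminescence after 48 or 72 h compound exposure at 37 °C. Mouse NIH 3T3 fibroblasts were seeded at 400 cells/well and dosed by 23 nL pin transfer.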
# HEK cytotox = Cytotoxic Profiling in HEK 293 Cell Line of Diverse Libraries Using Quantitative High-Throughput Screening; HEK 293 viability, ATP luminescence (CellTiter-Glo), 48-72 h; hit rate 6.6% among 94,000; Potency, µM (doses to about 115 µM), usual class: inhibitors; also: nearly all actives have a fitted effect of over 60% in size
#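 HEK 293 cells at 250 cells/well were exposed to compounds by pintool transfer for 48 or 72 hr at 37 degree Celsius, 5% CO2. Viability was read as ATP-coupled luminescence with CellTiter-Glo after 10 min at room temperature.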
# Numbers stand for hits; – = inactive; ? = inconclusive; · = not tested or not shown; [ ] = dose if it differs, or a comment. In the library only some 10% were active in any assay of this set; here they are far more common. Unless noted, calls follow the shape of the dose curve; as a rule, active = well fitted curve in the direction sought with a large enough effect; inconclusive = small, poorly fitted or top-dose-only effect, or another doubt; inactive = no such curve, though single readings can be large; an effect the other way counts as inactive or inconclusive.
SMILES,FLuc inh,GPT2 inh,NPR1 antag,3T3 cytotox,HEK cytotox
CN(CC(=O)N1CCCn2nc(-c3cccc(C(F)(F)F)c3)cc2C1)S(=O)(=O)c1ccc2c(c1)oc(=O)n2C,·,–,·,?,32µM
CCOc1ccccc1CNC(=O)c1cc2n(n1)CC(c1ccc(Cl)cc1)OC2 (centres undefined),–,–,–,?,25.1µM
CN1CC(=O)N(C2CCCNC2)Cc2c1ncnc2N1CCOCC1 (centres undefined),·,?,·,–,–
C[S+](=O)([O-])c1ccc(-c2cc(C(=O)NC3CC3)nn3cccc23)cc1,·,–,·,?,?
CCc1ccc(S(=O)(=O)N2CCN(C3CCN(CCC(C)C)C3=O)CC2)cc1 (centres undefined),–,–,–,?,?
COc1cccc(-c2noc(COC(=O)C3=CN(C)S(=O)(=O)N=C3C)n2)c1,?,–,12.6µM,?,?
CCN1CCN(C(=O)c2cc(-c3ccccc3F)nc3c2cnn3C)CC1,·,·,·,–,–
O=C(O)c1cccc(-c2cc(C(F)(F)F)ccc2Cl)c1,·,–,·,–,–
O=C(NCC(F)(F)F)c1cn2cc(-c3ccccc3)sc2n1,·,–,·,89µM,?
CC(Nc1ccc(-c2nc(CCCc3ccccc3)no2)cn1)c1cnn(C)c1 (centres undefined),15.8µM,–[11.5 µM],–,?,?
COc1ccc(C2=NOC3(CCN(Cc4ccsc4)C3)C2)cc1 (centres undefined),–,–,–,?,?
Cc1ccc([S+](=O)([O-])N2CCCC(c3nn(-c4ccccn4)c(=O)[nH]3)C2)cc1 (centres undefined),·,–,·,?,–
O=C(NCc1cccc(Cl)c1)c1noc(-c2ccc3c(c2)OCO3)n1,?,–,–,?,40µM
O=C(NCc1ccc(C(F)(F)F)cc1)c1nc2cccnc2n(Cc2ccccc2)c1=O,·,–,·,–,?
CC(=O)Nc1cccc(-c2ncc3c(n2)OCCN(Cc2ccc(F)cc2F)C3=O)c1,–,–,–,?,?
COc1ccccc1-c1nc(-c2c(C)noc2C)cc2cc(CN(C)C)oc12,–,–,–,?,?
O=C(Nc1ccccc1F)NC1CCc2nn(CC3CC3)c(=O)n2CC1 (centres undefined),·,–,·,–,–
COc1ccccc1Nc1ccnc(N2CCN(C(=O)c3ccccc3F)CC2)n1,·,–,·,?,45µM
CC1(C(=O)NCc2cccnc2)CCc2cnc(Nc3ccccc3)nc21 (centres undefined),–,–,–,25µM,89µM
O=C(Nc1cccc(Cl)c1)C1=NO[C@@H]2CN(c3ccccn3)C[C@H]12,–,–,–,?,100µM
Cc1nc(-c2cccc(Cl)c2)n(Cc2ccc(F)c(F)c2)c(=O)c1CCO,–,?,–,?,?
CCN1CCN(c2nccc(Cl)n2)C(=O)C1,–,–,–,–,–
Cn1cc(CN2CCNc3cc(Nc4cccnc4)ncc3C2)cn1,–,–,–,?,?
Cc1ccc(C(=O)NC2CCN(Cc3ccc(-c4ccsc4)cc3)C2)cc1 (centres undefined),·,–,·,–,–
O=C(c1ccc2c(c1)OCO2)N1CCC2(CC1)N=C(c1ccccc1)NO2,40µM,–,–,–,–
SMILES,FLuc inh,GPT2 inh,NPR1 antag,3T3 cytotox,HEK cytotox
CN(C)CCN1CCCN(C(=O)CCc2ccccc2)c2ccccc21,–,–,–,–,?
COc1cccc(C(=O)N2CCc3nc(-c4ccccc4)nc(-c4ccc(Cl)cc4)c3C2)c1,–,–,–,?,40µM
CN1C(=O)C2(CCN(C(=O)c3ccccc3F)C2)c2ccccc21 (centres undefined),–,–,–,–,?
O=C(NCC1CC1)C1CCCN(c2ccnc3ccnn23)C1 (centres undefined),·,–,·,–,–
Cc1noc(C)c1-c1cc2cc(CN(C)C)oc2c(Nc2ccncn2)n1,–,–,–,45µM,?
COc1ccc(OC)c(CN2CC(Oc3ccccc3C(=O)NCc3ccccc3)C2)c1,–,–,–,?,31.6µM
O=C1COc2ccc(OCc3cccnc3)nc2CN1Cc1ccccc1F,–,–,?,?,89.1µM
Cn1cc(-c2ccccc2)c2nc(COc3ccc(Cl)cc3)cn2c1=O,–,–,–,50µM,?
COc1ccc(F)cc1-c1ccc(CN2CCC(NC(=O)C3CCCCC3)C2)cc1 (centres undefined),·,·,·,32µM,45µM
COc1cc(NC(=S)N[C@H]2CO[C@H]3[C@@H]2OC[C@@H]3n2nnnc2Oc2cccc(N3CCOCC3)c2)cc(OC)c1,–,–,–,–,–
O=C(COc1ccccc1)N[C@H]1CO[C@H]2[C@@H]1OC[C@@H]2n1cc(CC2CCCCC2)nn1,–,–,–,40µM,–
COc1ccccc1-n1cnc2cccnc21,–,–,–,?,?
O=C(O)Cc1cccc(OCCCN(Cc2cccc(C(F)(F)F)c2Cl)CC(c2ccccc2)c2ccccc2)c1,·,24µM,·,·,·
CCCC1=Nc2cc(C(=O)NCCCN3CCCCC3CC)ccc2Sc2ccc(C)cc21 (centres undefined),–,–,–,7.1µM,?
Cc1ccc(CC(=O)N2CCC(c3n[nH]c(=O)n3-c3ccccc3)CC2)cc1,–,–,–,35µM,–
O=C(c1ccccc1F)N1CCC(C(=O)N2CCC(N3CCCC3=O)CC2)CC1,·,?,·,–,–
O=C(Nc1ccncc1)c1ccnc(-c2nnc3ccc(N4CCOCC4)nn23)c1,–,?,–,89µM,–
COc1ccc(-c2[nH]nc3ncc(-c4ccccc4F)nc23)cc1F,–,–,–,50µM,?
COc1ccc(N2CCN(C(=O)c3c(-c4cccnc4)cc(=O)n4c3CCCC4)CC2)cc1,·,–,·,–,–
Cc1cccc(S(=O)(=O)Nc2cccn3nc(C4CCC4)nc23)c1,–,–,–,44.7µM,?
CNC(=O)c1cc(C2CC2)nc2c1c(C1CCN([S+](=O)([O-])c3ccc(C)cc3)CC1)nn2C,·,·,·,?,50.1µM
COc1ccccc1C(=O)N1CCCN(c2cc(-c3ccc(Br)cc3)[nH]n2)CC1,–,–,?,?,40µM
COC1CN(c2cccc(F)c2)C12CCN(C(=O)c1ccc3ncccc3c1)CC2 (centres undefined),·,–,·,–,?
COCCCNc1ncnc2c1CN(c1ccccc1)C(=O)CN2C,–,?,–,–,–
